The nature of test [1]: AP1 Signaling Pathway (AID 357). Also: % is scaled to controls: 0 for no effect and ±100 for the full control effect. The settings on record: ME-180 AP-1-bla reporter, EGF-induced, beta-lactamase ratio, 5 h; at 7.69 µM (top of the series) unless noted. The essentials: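 AP-1-bla ME-180 cells with beta-lactamase reporter under AP-1 response element, stimulated with EC50 EGF; compounds titrated, 5 hours at 37 degrees Celsius. CCF4 read at 460/530 nm ratio; positive and negative modulators judged by AC50.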

Test [2] deals with Cytochrome P450 1A2 (Homo sapiens) (UniProt P05177). Nature of the test: p450-cyp1a2 (AID 410; calls by dose curve; also: potency is read from the fitted curve at half-maximal effect;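 as to activity change, negative = inhibition: -100% = full effect of reference inhibitor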). The gist of the method:
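Inhibition was calculated relative to 57 uM furafylline (full inhibition). The reaction used human CYP1A2 at 20nM with Luciferin-ME at its Km, 100uM, driven by an NADPH-regenerating system for 60 min at room temperature.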

Test [3] is described as follows: Stat Signaling Pathway (AID 446).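 Also: ME-180 cervical cancer cells given 40 pM IL-6 alongside compound; SIE-controlled beta-lactamase reporter measured as 460/530 nm FRET emission ratio; % is scaled to controls: 0 for no effect and ±100 for the full control effect.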 The settings on record: ME-180 (cervical carcinoma) SIE beta-lactamase reporter, IL-6 stimulated, 5 h; at 7.69 µM (top of the series) unless noted. The gist of the method:
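ME-180 SIE-bla cells; overnight plating; cpd + IL-6 40 pM, 5 h, 37 C; LiveBLAzer 2.5 h RT; 460/530 nm emission ratio. Normalized to 300 pM IL-6 and 125 nM JAK inhibitor controls.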

The target of test [4] is Glucocorticoid receptor (Homo sapiens) (UniProt P04150). Kind of test: GR-EFC Redistribution (AID 451; calls by dose curve; also: potency is read from the fitted curve at half-maximal effect). As to conditions: CHO-K1 GR-EFC translocation, beta-gal luminescence, 2 h. The essentials: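 Translocation of GR-ED fusion to nuclear EA restores b-gal, read by luminescence after 1 h room-temperature detection. Engineered CHO-K1 biosensor cells, 1,000/well, exposed 2 h at 37 C to titrations up to 46 uM final.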

Test [5] addresses Mitogen-activated protein kinase 10 (Mus musculus) (UniProt Q61831). Nature of the test: JNK3 AlphaScreen Assay (AID 530).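 Also: kinase came from lysate of stimulated human HepG2 cells; signal reports phosphorylation of biotinylated GST-cJun 1-79 at Ser73 with 10 µM ATP; % is scaled to controls: 0 for no effect and ±100 for the full control effect.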 The essentials: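 Room-temperature AlphaScreen kinase assay; pre-activated HepG2 lysate as JNK3 source, biotin-GST-cJun(1-79) substrate, 10 uM ATP, compound 15 min preincubation.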
(In Alpha technology, singlet oxygen from a donor bead excites a nearby acceptor bead.)

Test [6] addresses 3',5'-cyclic-AMP phosphodiesterase 4B (Homo sapiens) (UniProt Q07343). Nature of the test: qHTS Assay for Inhibitors of PDE-IV (AID 607; active = well fitted activation curve with a large enough effect in the main read-out, with a control signal flat, not every such curve was filed as active; also: % of control where 0% means no effect). The gist of the method:
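ACTOne HEK293 cells carry a modified cAMP-gated CNG channel and express endogenous PDE4; plated 1000 cells/well, compounds up to 22.9 uM final. Membrane-potential dye fluorescence (ex 535/em 590) was read; parental cells received 10 uM forskolin + 100 uM RO 20-1724.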
For orientation: In qHTS, concentration-response curves come from the screen itself.

Test [7] has as its target Cytochrome P450 3A4 (Homo sapiens) (UniProt P08684). Kind of test: qHTS Assay for Inhibitors and Substrates of Cytochrome P450 3A4 (AID 884; active = well fitted curve in the direction sought with a large enough effect; an effect the other way counts as inactive or inconclusive; also: nearly all actives have a fitted effect of over 50% in size; also: potency is read from the fitted curve at half-maximal effect). The essentials: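 20 nM human CYP3A4 with 25 uM Luciferin-PPXE (at KM) in 200 mM KPO4, preincubated 10 min with compound; NADPH regeneration started a 60 min RT reaction. Luciferin detected by luminescence, normalized to 57 uM ketoconazole as full inhibition.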

The target is the same in test [8]. Nature of the test: qHTS Assay for Activators of Cytochrome P450 3A4 (AID 885; active = well fitted curve in the direction sought with a large enough effect; an effect the other way counts as inactive or inconclusive; also: nearly all actives have a fitted effect of over 65% in size; also: potency is read from the fitted curve at half-maximal effect). The essentials:
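20nM CYP3A4 + 25uM Luciferin-PPXE (=KM), 200mM KPO4; cpd 10 min RT; NADPH regen, 60 min RT; stop w/ detection buffer, 20 min; luminescence. Normalized to 57 uM ketoconazole.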

Test [9] is described as follows: qHTS Assay for Lipid Storage Modulators (AID 1519; calls by dose curve). The settings on record: Drosophila S3 cells, BODIPY lipid droplet/cell ratio, laser cytometry, cells loaded with oleic acid; for activity change, negative = inhibition: at 57.5 µM (top of the series). The essentials:
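Cells seeded at 5,000 per well were treated with compounds over a concentration series and loaded with oleic acid (400 uM, as added). Lipid droplet fluorescence (488 nm excitation, 500-530 nm channel) was read by laser-scanning cytometry and normalized to 20 uM Triacsin C.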

Test [10] in a line: Primary qHTS for small molecule stabilizers of the endoplasmic reticulum resident proteome: Secreted ER Calcium Modulated Protein (SERCaMP) assay (AID 1508630; active = well fitted curve in the direction sought with a large enough effect; an effect the other way counts as inactive or inconclusive; also: % is scaled to controls: 0 for no effect and ±100 for the full control effect). The gist of the method: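 GLuc-SERCaMP-expressing SH-SY5Y cells, pretreated 16 h with compound, are challenged with thapsigargin to empty ER calcium stores; after 4 h, coelenterazine is added directly to the medium and luminescence is imaged.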

The target of test [11] is Glucocorticoid receptor (Homo sapiens) (UniProt P04150). Nature of the test: GR-GFP Redistribution (AID 450;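 active = compounds whose dose series gives a full or clear partial fitted curve of increased nuclear translocation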; also: potency is read from the fitted curve at half-maximal effect). As to conditions: U2OS GR-GFP nuclear translocation, laser cytometry, 2 h.
A short description of test [12]: NFAT Signaling Pathway (AID 444). The settings on record: Jurkat NFAT-bla M1, carbachol, beta-lactamase ratio, 5 h; at 7.69 µM (top of the series) unless noted. The gist of the method:
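Read-out: CCF4 FRET ratio (460 nm/530 nm) after 1 h RT dye loading, used for %activity and AC50 from titration series. Cells: Jurkat NFAT-β-lactamase/M1 line, treated with compound plus 1 uM carbachol for 5 h, 37 °C.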

The target of test [13] is Ubiquitin carboxyl-terminal hydrolase 1 (Homo sapiens) (UniProt O94782). Kind of test: Inhibitors of USP1/UAF1: Pilot qHTS (AID 504865; active = well fitted curve in the direction sought with a large enough effect; an effect the other way counts as inactive or inconclusive;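 also: rhodamine fluorescence freed from ubiquitin-rhodamine substrate followed over time; top concentration of the series differs between compounds; % is scaled to controls: 0 for no effect and ±100 for the full control effect; nearly all actives have a fitted effect of over 35% in size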). The gist of the method: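 USP1/UAF1 complex at 1 nM preincubated 15 min at room temperature with compound, then Ub-Rho substrate added at 150 nM final. Fluorescence (480/540 nm) read kinetically in 50 mM HEPES pH 7.8, 0.5 mM EDTA, 1 mM TCEP, 0.1 mg/ml BSA, 0.01% Tween-20.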

[14] abbreviates: measured here: cell count channel max response.
The mark [15] stands for this setting: measured here: lipid channel max response.

The text below walks through data of PubChem BioAssay (NCATS).

Records with an inconclusive call do not appear. Active and inactive are the calls of the source. Unless noted, calls follow the shape of the dose curve; as a rule, active = well fitted curve in either direction with a large enough effect (not every such curve was filed as active); inconclusive = small, poorly fitted or top-dose-only effect, or another doubt; inactive = flat fitted curve, though single readings scatter.

Sequence of Glucocorticoid receptor (Homo sapiens) (P04150 whole entry, looked up, the tested form may be a part): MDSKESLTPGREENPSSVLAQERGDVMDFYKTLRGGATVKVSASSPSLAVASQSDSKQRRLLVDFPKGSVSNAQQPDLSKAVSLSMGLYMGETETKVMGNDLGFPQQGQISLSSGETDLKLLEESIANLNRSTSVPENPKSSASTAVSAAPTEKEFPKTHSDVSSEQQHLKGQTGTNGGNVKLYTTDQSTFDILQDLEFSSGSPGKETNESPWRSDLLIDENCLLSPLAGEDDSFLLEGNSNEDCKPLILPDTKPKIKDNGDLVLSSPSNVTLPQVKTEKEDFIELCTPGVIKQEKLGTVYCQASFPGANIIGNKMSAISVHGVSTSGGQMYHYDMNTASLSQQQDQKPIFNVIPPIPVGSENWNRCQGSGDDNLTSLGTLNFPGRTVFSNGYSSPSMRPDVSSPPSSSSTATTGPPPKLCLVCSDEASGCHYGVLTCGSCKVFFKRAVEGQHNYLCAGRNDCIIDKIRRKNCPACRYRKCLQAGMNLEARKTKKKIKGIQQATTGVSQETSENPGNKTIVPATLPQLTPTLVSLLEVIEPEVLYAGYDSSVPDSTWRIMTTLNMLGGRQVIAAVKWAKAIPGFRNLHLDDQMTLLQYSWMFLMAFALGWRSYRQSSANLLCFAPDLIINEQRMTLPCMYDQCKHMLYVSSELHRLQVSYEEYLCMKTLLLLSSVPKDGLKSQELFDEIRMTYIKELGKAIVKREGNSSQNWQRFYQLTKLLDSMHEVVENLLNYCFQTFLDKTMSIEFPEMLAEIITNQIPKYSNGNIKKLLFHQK
Sequence of Cytochrome P450 3A4 (Homo sapiens) (P08684 whole entry, looked up): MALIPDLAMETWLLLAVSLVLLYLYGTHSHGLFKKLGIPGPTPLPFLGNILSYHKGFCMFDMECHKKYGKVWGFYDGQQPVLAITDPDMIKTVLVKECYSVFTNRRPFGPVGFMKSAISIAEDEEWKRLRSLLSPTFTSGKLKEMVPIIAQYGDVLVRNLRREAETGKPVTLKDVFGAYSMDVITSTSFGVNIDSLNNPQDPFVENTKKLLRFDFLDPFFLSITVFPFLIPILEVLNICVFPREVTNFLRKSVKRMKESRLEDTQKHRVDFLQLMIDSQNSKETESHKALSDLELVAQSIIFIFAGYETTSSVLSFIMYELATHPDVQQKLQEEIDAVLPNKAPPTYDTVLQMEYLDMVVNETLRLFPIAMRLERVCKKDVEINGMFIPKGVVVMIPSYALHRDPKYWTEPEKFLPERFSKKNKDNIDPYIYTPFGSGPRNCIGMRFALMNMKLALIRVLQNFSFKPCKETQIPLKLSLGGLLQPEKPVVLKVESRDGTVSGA
Sequence of 3',5'-cyclic-AMP phosphodiesterase 4B (Homo sapiens) (Q07343 whole entry, looked up): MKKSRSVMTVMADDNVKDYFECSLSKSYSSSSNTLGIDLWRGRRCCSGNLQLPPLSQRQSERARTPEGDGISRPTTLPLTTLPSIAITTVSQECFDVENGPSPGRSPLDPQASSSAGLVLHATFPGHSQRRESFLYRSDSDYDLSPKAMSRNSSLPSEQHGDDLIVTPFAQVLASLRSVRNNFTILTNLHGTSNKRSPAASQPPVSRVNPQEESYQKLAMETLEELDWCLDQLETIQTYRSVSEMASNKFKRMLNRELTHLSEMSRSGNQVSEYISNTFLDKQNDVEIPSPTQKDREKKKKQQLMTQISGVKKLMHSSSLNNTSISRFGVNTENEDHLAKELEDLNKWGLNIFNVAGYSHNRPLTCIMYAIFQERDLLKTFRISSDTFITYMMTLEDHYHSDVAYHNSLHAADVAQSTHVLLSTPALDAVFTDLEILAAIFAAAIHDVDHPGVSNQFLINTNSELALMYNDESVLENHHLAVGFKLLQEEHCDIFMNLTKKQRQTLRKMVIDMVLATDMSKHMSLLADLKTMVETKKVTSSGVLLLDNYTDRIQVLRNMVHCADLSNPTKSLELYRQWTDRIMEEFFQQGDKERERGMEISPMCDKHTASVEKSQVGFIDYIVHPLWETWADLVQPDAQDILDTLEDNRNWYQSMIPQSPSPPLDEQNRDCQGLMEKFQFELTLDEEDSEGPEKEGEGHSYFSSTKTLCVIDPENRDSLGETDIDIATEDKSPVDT
Sequence of Cytochrome P450 1A2 (Homo sapiens) (P05177 whole entry, looked up): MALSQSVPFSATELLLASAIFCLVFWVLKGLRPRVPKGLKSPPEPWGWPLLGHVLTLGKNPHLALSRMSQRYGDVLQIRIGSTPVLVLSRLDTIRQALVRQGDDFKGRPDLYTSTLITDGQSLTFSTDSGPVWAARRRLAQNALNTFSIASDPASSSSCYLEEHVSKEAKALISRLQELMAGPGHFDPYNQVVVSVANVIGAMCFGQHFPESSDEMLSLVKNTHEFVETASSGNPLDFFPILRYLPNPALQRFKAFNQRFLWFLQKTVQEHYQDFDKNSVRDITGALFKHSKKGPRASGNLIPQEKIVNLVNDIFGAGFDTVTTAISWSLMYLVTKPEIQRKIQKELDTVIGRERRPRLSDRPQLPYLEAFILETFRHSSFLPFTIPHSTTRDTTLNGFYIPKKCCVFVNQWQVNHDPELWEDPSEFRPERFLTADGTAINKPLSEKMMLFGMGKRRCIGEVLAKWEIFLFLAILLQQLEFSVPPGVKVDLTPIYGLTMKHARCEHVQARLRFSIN
Sequence of Ubiquitin carboxyl-terminal hydrolase 1 (Homo sapiens) (O94782 whole entry, looked up): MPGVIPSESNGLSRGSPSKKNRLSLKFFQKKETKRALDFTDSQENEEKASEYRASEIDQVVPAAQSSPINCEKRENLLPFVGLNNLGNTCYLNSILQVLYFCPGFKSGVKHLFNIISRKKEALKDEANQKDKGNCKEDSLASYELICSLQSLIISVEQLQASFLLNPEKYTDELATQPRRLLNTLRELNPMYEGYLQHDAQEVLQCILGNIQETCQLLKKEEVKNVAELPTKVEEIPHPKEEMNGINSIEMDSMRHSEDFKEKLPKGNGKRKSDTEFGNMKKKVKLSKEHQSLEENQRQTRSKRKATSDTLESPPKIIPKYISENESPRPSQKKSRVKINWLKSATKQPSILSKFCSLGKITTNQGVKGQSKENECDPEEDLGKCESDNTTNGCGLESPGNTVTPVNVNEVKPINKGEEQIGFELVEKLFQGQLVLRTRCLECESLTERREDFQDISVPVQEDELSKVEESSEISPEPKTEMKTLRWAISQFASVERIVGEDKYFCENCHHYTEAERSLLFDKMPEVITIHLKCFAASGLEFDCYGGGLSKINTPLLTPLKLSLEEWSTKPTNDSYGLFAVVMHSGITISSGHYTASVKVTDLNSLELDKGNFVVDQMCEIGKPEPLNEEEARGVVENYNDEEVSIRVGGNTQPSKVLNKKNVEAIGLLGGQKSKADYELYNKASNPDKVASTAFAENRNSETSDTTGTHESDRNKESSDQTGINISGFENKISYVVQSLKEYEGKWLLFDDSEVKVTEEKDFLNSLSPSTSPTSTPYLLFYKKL

Take `O=C(c1ccco1)N1CCC2(CCN(Cc3ccccc3)CC2)CC1`: the activity change, negative = inhibition in test [1] was -4.92% (inactive); in test [9] it was -0.6% (inactive). Also, the Potency result in [2], in [5], in test [6] and in [7] was “inactive” throughout. In test [3], the activity, negative = inhibition was -6.84% (inactive). In addition, the figures for the Potency in [4] and in test [8] were > 46 µM (inactive) and 20 µM (active), respectively. The figures for the max response in test [9] (setting [14]) and in [9] (setting [15]) were -0.833% and 1.54%, respectively. The result in test [10] was inactive.

With `CS(=O)(=O)Nc1cccc(-c2nc(NCCN3CCOCC3)c3ccccc3n2)c1`, the values for the activity change, negative = inhibition in test [1] and in [9] were -21.3% (inactive) and 9.69% (inactive), respectively. The Potency is 25.1 µM (active) in test [2], > 46 µM (inactive) in test [11] and > 46 µM (inactive) in test [4]. In addition, in test [3], the activity, negative = inhibition is -7.39% (inactive). The Potency entry in test [5] and in [6] was “inactive” in each case. Besides, the max response in [9] (setting [14]) was -5.53%; in [9] (setting [15]), 2.51%. In addition, in [10], the outcome was inactive.

In the case of `Cc1noc(C)c1C(=O)N1CCC2(CC1)CCN(c1ccncc1)CC2`, the activity change, negative = inhibition in test [1] was 10.3% (inactive); in test [9] it was 1.45% (inactive). The Potency result in [2], in test [5], in [6] and in [8] was “inactive” throughout. Further, in test [3], the activity, negative = inhibition is 8.12% (inactive). Moreover, in test [4], the Potency was > 46 µM (inactive). Moreover, the values for the max response in [9] (setting [14]) and in test [9] (setting [15]) were 9.32% and 12.2%, respectively. Further, in test [10], the result was inactive.

Take `Cn1cccc1C(=O)N1CCC2(CC1)CN(C(=O)Nc1cccc(F)c1)C2`: the activity change, negative = inhibition in test [1] is 5.05% (inactive); in test [12] it was 6.99% (inactive); in test [9], 2.3% (inactive). In addition, the activity, negative = inhibition in test [3] was -4.36% (inactive). Also, the Potency in test [4] was > 46 µM (inactive). Moreover, the Potency result in test [5] and in [6] was “inactive” in each case. Also, the max response is -3.47% in [9] (setting [14]) and 0.81% in test [9] (setting [15]). Also, the result in test [10] was inactive.

`COc1ccc(CNc2nc(-c3ccoc3)nc3ccccc23)c(OC)c1`: the activity change, negative = inhibition in test [1] was -10.8% (inactive); in [12], -8.73% (inactive); in test [9], 11% (inactive). For the same molecule, the activity, negative = inhibition in test [3] was 6.96% (inactive). Moreover, the Potency in test [11] and in test [4] was > 46 µM (inactive) each time. Also, the Potency result in test [5] and in test [6] was “inactive” in each case. Further, the max response in test [9] (setting [14]) was -6.93%; in test [9] (setting [15]) it was 2.43%. The result in [10] was inactive.

Turning to `O=C(Nc1cccc(F)c1)N1CC2(CCN(C(=O)c3cnccn3)CC2)C1`, the activity change, negative = inhibition in test [1] was -4.36% (inactive); in test [12], 20.8% (inactive); in test [9], 6.82% (inactive). The Potency result in test [2], in [5] and in test [6] was “inactive” throughout. For the same molecule, in [3], the activity, negative = inhibition was -2.15% (inactive). In addition, the Potency in [4] was > 46 µM (inactive). Moreover, the max response was 10.6% in [9] (setting [14]) and 20.5% in test [9] (setting [15]). The result in [10] was inactive.

In the case of `Cc1cnc(CNc2ncnc3ccc(-c4cccc(C#N)c4)cc23)cn1`, the figures for the activity change, negative = inhibition in [1] and in test [9] were -21.7% (inactive) and 11.4% (inactive), respectively. In addition, the Potency is 0.398 µM (active) in test [2], > 46 µM (inactive) in [11], > 46 µM (inactive) in test [4] and 3.16 µM (active) in test [7]. The activity, negative = inhibition in test [3] is -7.7% (inactive). Also, the Potency entry in test [5], in test [6], in test [8] and in [13] was “inactive” in each case. Further, the max response was -3.07% in test [9] (setting [14]) and 8.37% in test [9] (setting [15]). In addition, the result in test [10] was inactive.
